DUSP3 inh: blocks the human dual specificity phosphatase VHR1 | inhibition, % at 20 µM | P51452 | AID 1992 | recombinant VHR phosphatase, colorimetric substrate read-out | actives 0.7% (n = 50,000); in the data active = inhibition above about 60%
Target sequence (P51452 whole entry, looked up): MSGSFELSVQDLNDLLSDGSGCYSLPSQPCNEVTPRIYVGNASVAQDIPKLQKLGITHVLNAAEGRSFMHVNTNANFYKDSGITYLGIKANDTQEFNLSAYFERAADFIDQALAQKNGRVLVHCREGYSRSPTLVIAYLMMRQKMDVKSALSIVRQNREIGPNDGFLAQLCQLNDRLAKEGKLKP
* hit, by the source's call; + = active, no number. This excerpt belongs to a sample that is enriched for hits.

SMILES | DUSP3 inh
CCOC(=O)c1c(NC(=O)c2ccc(Cl)c(Cl)c2)sc(C(=O)Nc2ccccc2F)c1C | -12.4
O=C(COc1ccc(Cl)cc1Cl)Oc1ccccc1[N+](=O)[O-] | 2.8
COc1ccc(/C=N/N(C)C2=NS(=O)(=O)c3cc([N+](=O)[O-])ccc32)cc1 | 18.0
COc1cc(/C=N/N=c2\sc3ccccc3n2C)ccc1O | 1.5
CCCN1CCC(=NNC(=O)c2cccc([N+](=O)[O-])c2)CC1 | -9.4
Cc1cc(C)c(S(=O)(=O)Nc2cc(C(F)(F)F)ccc2Cl)c(C)c1 | -43.7
Cc1ccccc1OCC(=O)Nc1ccc(Cl)cc1Cl | -7.2
O=C1CC(c2ccccc2)CC(O)=C1C(C1=C(O)CC(c2ccccc2)CC1=O)c1ccc(O)c(O)c1 (stereo not given) | 49.6
CCOc1cc(/C=N/n2cnnc2)ccc1OCc1cccc2ccccc12 | 112.3*
Cc1cccc(NC(=O)C2C(c3ccccc3)=C2c2ccccc2)c1C | -1.9
CCOC(=O)C(=CNc1cc(OC)cc(OC)c1)C(=O)OCC | 4.4
c1ccc2c(CNC34CC5CC(CC(C5)C3)C4)c[nH]c2c1 | +
COC(=O)c1c(-c2cccc(C)c2)csc1N | 93.6*
Cc1ccc(-c2ccccc2)n1-c1ccc(Cl)c(C(=O)O)c1 | 43.5
CCCOC(=O)c1c(-c2ccccc2)csc1N | -3.1
CCCC1=NN2C(=N)/C(=C/c3ccc4c(c3)OCO4)C(=O)N=C2S1 | 104.6*
Cn1/c(=N/N=C/c2ccncc2)sc2ccccc21 | 0.1
CC(C)OC(=O)c1c(-c2ccccc2)csc1N | 44.2
O=C1NC(=S)N(c2ccc(Cl)cc2)C(=O)/C1=C\c1ccc(-c2cccc(C(=O)O)c2)o1 | -7.4
COC(=O)C1=C(C)NC(=O)CC1c1ccc(F)c(Br)c1 (stereo not given) | -13.4
Cc1ccc2ccc(S(=O)(=O)n3nc(C)cc3C)cc2c1 | -7.4
CCCC1=NN2C(=N)/C(=C/c3cc(OC)ccc3OC)C(=O)N=C2S1 | 111.6*
O=C(Nc1ccccc1)Nc1nccs1 | 4.9
CC(=O)N1C(=O)/C(=C2\SC(=S)N(Cc3ccccc3)C2=O)c2ccccc21 | -12.7
O=C(O)c1ccc(S(=O)(=O)c2ccc3c(c2)C(=O)N(c2cccc(C(F)(F)F)c2)C3=O)cc1 | -17.6
SMILES | DUSP3 inh
CC1=C(C(=O)c2ccccc2)C(c2cccc(F)c2)NC(=O)N1 (stereo not given) | -26.9
Cc1ccc(S(=O)(=O)c2nc(Nc3ccccc3C)sc2Cl)cc1 | 14.6
Cc1ccc(C)n1-c1ccc(OCC(=O)O)cc1 | 29.0
CN1C(=O)/C(=C\c2ccc(-c3ccc(F)c(Cl)c3)o2)SC1=S | -1.9
O=C(Nc1cccc(Cl)c1)c1cccc(NC(=O)c2ccc(Cl)cc2Cl)c1 | 1.0
O=C(N/N=C/c1cccc(Br)c1)C1CC1 | 28.3
COc1ccc(Cl)cc1C(=O)Nc1nc2ccc(Cl)cc2s1 | 23.1
O=C(/C=C/c1ccco1)NCCCCNC(=O)/C=C/c1ccco1 | 26.2
COc1ccccc1OCCOc1cccc(/C=N/n2cnnc2)c1 | -7.7
Cc1cc(=O)oc2cc(OCC(=O)Nc3sc4c(c3C(N)=O)CCC4)ccc12 | 77.9*
O=C1CC(N2CCN(c3ccccn3)CC2)C(=O)N1c1cccc2ccccc12 (stereo not given) | -67.1
O=C(c1cc(N2CCCCC2)c(F)cc1[N+](=O)[O-])N1CCCCC1 | -7.2
O=[N+]([O-])c1ccc(N2CCN(CCO)CC2)cc1NCc1ccc(Cl)cc1 | 9.1
Cc1ccc([N+](=O)[O-])cc1-c1ccc(/C=C2/C(=O)NN(c3ccc(Cl)cc3)C2=O)o1 | 74.4*
CCc1c(C)nc2cc(-c3cccc(C)c3)[nH]n2c1=O | -21.6
Cc1ccc(N2NC(=O)/C(=C/c3cc([N+](=O)[O-])ccc3Cl)C2=O)cc1C | 64.5*
CCC1(C)CC(CC#N)(c2ccccc2OC)CCO1 (stereo not given) | 4.2
CCc1ccccc1NC(=O)CN(c1ccc(OC)cc1OC)S(C)(=O)=O | -10.7
CCOc1ccc(C(=O)Nc2ccc(-c3cc4ccccc4oc3=O)c(C)c2)cc1Cl | -1.8
O=C(/C=C/c1ccco1)NC(=S)NCc1ccccc1 | 74.6*
COc1cccc2sc(NC(=O)c3ccc(S(=O)(=O)N4CCCCC4)cc3)nc12 | -4.6
CCOc1ccc(Cl)cc1/C=C1\C(=N)N2N=C(CC)SC2=NC1=O | -9.0
COc1cc(/C=N\Nc2cc(N(C)C)nc(N(C)C)n2)ccc1O | -2.8
CC1=C(C(=O)OCc2ccccc2)C(c2ccccc2OC(C)C)CC(=O)N1 (stereo not given) | 0.2
COC(=O)C1=C(C)N(C)C(C)=C(C(=O)OC)C1c1cc(Br)c(OC)c(OC)c1 | 116.2*
SMILES | DUSP3 inh
O=S(=O)(c1ccc2ccccc2c1)N1CCN(C/C=C/c2ccccc2)CC1 | 7.0
COC(=O)C1=C(C)N(C)C(C)=C(C(=O)OC)C1c1ccc(OC)c(OC)c1 | 6.9
COc1ccc(N2C(=O)/C(=C/c3cc(C)n(-c4ccccc4)c3C)C(=O)NC2=S)cc1 | 89.1
O=C1NC(=S)N/C1=C/c1cc([N+](=O)[O-])ccc1Cl | -12.6
O=C(Nc1ccc(F)cc1)Nc1ccc(OC(F)(F)F)cc1 | -6.2
CC1=C(C(=O)OC(C)C)C(c2ccc(Br)cc2)C2=C(CC(c3ccc(Cl)cc3)CC2=O)N1 (stereo not given) | -19.4
CC(C)(C)N1C(=O)c2ccc(C(=O)Nc3ccc(C(=O)O)cc3)cc2C1=O | 5.5
O=C(/C=C/c1ccc([N+](=O)[O-])cc1)Nc1ccccc1Cl | -4.6
Cc1cc([N+](=O)[O-])ccc1-c1ccc(/C=C2/C(=O)NC(=S)N(c3ccc(Cl)cc3)C2=O)o1 | 45.6
COC(=O)C1=C(C)NC(=O)CC1c1ccccc1C(F)(F)F (stereo not given) | -32.8
Cc1c(C(=O)Nc2ccc3oc(-c4ccncc4)nc3c2)cccc1[N+](=O)[O-] | 2.5
Cc1ccc(N2NC(=O)/C(=C\c3cccc([N+](=O)[O-])c3)C2=O)cc1 | 22.0
COc1ccc(CCNC(=O)C(=O)NCC(C)C)cc1 | -4.7
CC1(C)CC(=O)C(C(C2=C(O)CC(C)(C)CC2=O)c2cccs2)C(=O)C1 (stereo not given) | -0.7
O=C(Oc1ccc(-n2cnnn2)cc1)N1CCOCC1 | 113.1*
CCC(=O)c1ccc(N2CCN(C(=O)CC)CC2)c(F)c1 | 11.6
O=C1NN(c2ccc(Cl)c(Cl)c2)C(=O)/C1=C/c1cc([N+](=O)[O-])ccc1O | -5.5
O=C(/C=C/c1ccc(-c2ccccc2[N+](=O)[O-])o1)Nc1ccc(O)c(-c2nc3ccccc3o2)c1 | -10.3
O=C1NN(c2ccc(Cl)c(Cl)c2)C(=O)/C1=C/c1cccc(Br)c1 | 32.0
Cc1ccc(C(=O)c2cccc(NC(=O)CC(C)C)c2)cc1C | -21.4
Cc1ccc(N2C(=O)C=CC2=O)c(Br)c1 | 55.0
Cc1ccccc1OC(=O)COc1ccc(Cl)cc1Cl | 115.9*
CCC1=NN2C(=N)/C(=C/c3ccc(OCCOc4cccc(OC)c4)c(OC)c3)C(=O)N=C2S1 | -10.8
O=C1CC(=O)N(c2ccc(Cl)c(Cl)c2)C(=S)N1 | 72.6*
COC(=O)C1C(C(C)C)N(c2ccccc2)OC1(C)O (stereo not given) | -6.0
COc1cccc(OCCOc2ccc(/C=N/n3cnnc3)cc2OC)c1 | 116.4*
O=C1C=CC(=O)N1c1ccccc1N1C(=O)C=CC1=O | 84.1*
CCCc1ccc(OCC(=O)Nc2cccc(F)c2)cc1 | -9.2

Assay outcomes deposited in PubChem BioAssay by Sanford-Burnham Center for Chemical Genomics.
